# DT40 TDP1 no CPT = qHTS for Inhibitors of human tyrosyl-DNA phosphodiesterase 1 (TDP1): qHTS in cells in absence of CPT. DT40 Tdp1-/- hTDP1 cells, no CPT, ATP luminescence, 48 h. Potency, µM (titrated, usually from 46.2 µM), without a hit: top-dose activity change, negative = growth inhibition, hits mostly inhibitors. 420,000 compounds, 15% hits. AID 686978, 2013; further: potency means the concentration at half of the fitted maximal effect; nearly all actives have a fitted effect of over 55% in size
#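 Chicken DT40 Tdp1-/- cells stably complemented with human TDP1 were seeded at 400 cells/well with DMSO in place of 20 nM camptothecin. After compound pinning, cells grew at least 48 hr at 37 °C; viability read by CellTiter-Glo luminescence.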
# ELG1 DNA repair = ELG1-dependent DNA repair inhibition. HEK293T ELG1-luciferase reporter, luminescence, 16 h; DNA damage induced by 5-fluorouridine. Potency, µM (titrated, usually from 46.1 µM), for inactives: at the highest dose activity change, negative = inhibition, hits mostly inhibitors. 330,000 compounds, 2.3% hits; further: potency means the concentration at half of the fitted maximal effect; nearly all actives have a fitted effect of over 55% in size
#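 Step one: seed 2,000 cells per well. Step two: pin-transfer compound or DMSO alongside 5-fluorouridine. Step three: incubate 16 hr, 37 °C, 5% CO2. Step four: add ONE-Glo, wait 30 min, read luminescence.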
# HT1080 IDH1KD tx = toxicity to HT-1080 IDH1 knockdown cells (counter line) | HT-1080 IDH1 knockdown viability, ATP luminescence, 48 h | Potency, µM (top dose mostly 46.1 µM), without a hit: top-dose activity, negative = toxicity, actives largely listed as cytotoxic | 360,000 compounds, 2% hits | AID 686971;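 further: potency means the concentration at half of the fitted maximal effect; 0% = DMSO wells and -100% = cell-free medium wells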
#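 Viability of IDH1-knockdown HT-1080 fibrosarcoma cells was assessed by CellTiter-Glo after 48 h at 37 °C with titrated compound; concentration-effect curves were classified by fit quality and response size.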
# IL-1B inflam inh = inflammasome signaling inhibition, IL-1 beta readout. THP-1 LPS/ATP IL-1B secretion, AlphaLISA, 16 h; active compounds read low. 360,000 compounds, 4.7% hits. activity change, % at 57.5 µM; in the data active means activity change below about -50%; inconclusive means mostly about -30% to -49%
#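 Secreted IL-1B measured by AlphaLISA bead assay after 16 h compound exposure of THP-1 cells; compounds (final up to 57.5 uM) added 1 h before LPS (250 ng/mL) and ATP (1.25 mM) stimulation; lower signal means less secretion.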
# HT1080-NT tox = kills 2HG-producing HT-1080-NT fibrosarcoma cells. HT-1080-NT fibrosarcoma viability, CellTiter-Glo ATP luminescence, 48 h. Potency, µM (highest dose often 46.1 µM), inactives show at the top dose activity, negative = less viability, most hits filed as cytotoxic. 360,000 compounds, 1.6% hits;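 further: NT is the 2HG producing partner of a matched IDH1 knockdown line; potency means the concentration at half of the fitted maximal effect; 0% = DMSO-treated cells and -100% = media-only wells without cells; nearly all actives have a fitted effect of over 55% in size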
#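 HT-1080-NT; 750 cells/well; 5% FBS RPMI; 48 h compound, 37 degrees C; CellTiter-Glo luminescence; curve fitting and curve-class assignment.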
# DT40 TDP1 CPT = growth inhibition of DT40 Tdp1-/-;hTDP1 cells with camptothecin (screen for TDP1 inhibitors); chicken DT40 Tdp1-/-;hTDP1 cells + 20 nM CPT, ATP luminescence, 48 h; Potency, µM (highest dose often 46.2 µM), for inactives: top-dose activity change, negative = growth inhibition, actives largely listed as inhibitors; 420,000 compounds, 12% hits; AID 686979; further: potency means the concentration at half of the fitted maximal effect; nearly all actives have a fitted effect of over 55% in size
#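 Cell growth measured by CellTiter-Glo luminescence after a minimum 48 h, 37 C compound exposure with 20 nM CPT in Tdp1-knockout DT40 cells stably expressing hTDP1, seeded 400/well; qHTS titration format.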
# * marks the source's active call; other numbers are inactive results; ? = inconclusive; · = not tested or not shown; [ ] = dose if it differs, or a comment. Only some compounds are listed: those with a hit (about 19% of all), similar ones and a draw of the others. Unless noted, the call rests on the fitted dose curve; in most records, active means well fitted curve in the direction sought with a large enough effect; inconclusive means small, poorly fitted or top-dose-only effect, or another doubt; inactive means no such curve, though single readings can be large; an effect the other way counts as inactive or inconclusive. Unless noted, on the % scale 0 is the no-effect control and ±100 the full control effect.
SMILES,DT40 TDP1 no CPT,ELG1 DNA repair,HT1080 IDH1KD tx,IL-1B inflam inh,HT1080-NT tox,DT40 TDP1 CPT
CC(C)c1ccc(NC(c2nnc(-c3ccccc3)o2)c2ccc(F)cc2Cl)cc1 (centres undefined),18.4µM*,·,·,·,·,?
O=C(Nc1cccc(NC(=O)c2ccc(-c3cccc(Br)c3)o2)c1)c1ccco1,11.2µM*,9.2µM*,?,-59.4*,-43.9%,16.4µM*
CCCCC1(Cc2ccc([N+](=O)[O-])cc2)C(=O)N(c2ccccc2)N(c2ccccc2)C1=O,?,1.5%,?,-57.9*,-18.6%,?
Cc1c(N=Nc2c(-c3ccc([N+](=O)[O-])cc3)[nH]n(C(N)=S)c2=O)cccc1[N+](=O)[O-],2.91µM*,2.06µM*,?,?,?,2.91µM*
Cc1ccc(-c2nc3ccccc3c(C(=O)NCc3cccs3)c2C)cc1,?,?,-10.4%,-8.2,-10.1%,20.6µM*
CCc1nc2ccc(C(=O)Nc3ccc(OC)c(OC)c3)cn2c1N(CC)Cc1cccc(Br)c1,23.1µM*,·,16.4µM*,-57.1*,?,23.1µM*
Cc1ccc(CN(c2ccc(C(=O)N3CCc4ccccc4C3)cc2)S(C)(=O)=O)cc1,14.6µM*,16.4µM*,-26.6%,4.3,-7.0%,?
CCOC(=O)c1c(NC(=O)COc2ccccc2F)sc2c1CC(C)(C)NC2(C)C,13µM*,?,8.2%,-25.7,-0.5%,9.2µM*
COc1cccc(-c2nc(-c3ccccc3)nc(N3CCN(C)CC3)c2C#N)c1,?,?,?,-61.3*,?,?
Cc1ccc2cc(CN(Cc3cccs3)Cc3nnnn3CC3CCCO3)c(=O)[nH]c2c1 (centres undefined),?,?,-29.6%,?,-22.4%,?
CCOc1ccc(NC(=O)c2sc3nc4n(c(=O)c3c2C)CCCC4)cc1,13µM*,·,·,·,·,20.6µM*
CC(/C=N/NC(=O)c1ccco1)=C\c1ccccc1,-25.8%,?,4.4%,-7.6,-0.1%,-19.5%
O=C(Nc1ccncc1)c1ccc(C(=O)Nc2ccncc2)cc1,-27.8%,-4.5%,3.4%,9.0,10.2%,-27.7%
CN1CCN(C(=S)NC(=O)/C=C/c2cccc3ccccc23)CC1,-17.2%,-3.6%,?,13.5,10µM*,-12.2%
Cc1ccc(NC(=O)NC(=O)COC(=O)c2ccc(O)cc2O)c(C)c1,?,·,3.1%,14.4,2.5%,?
COCC(=O)Nc1cc(C(=O)N2CCCC(C(C)=O)C2)cc2nc(-c3ccccc3)n(C)c12 (centres undefined),1.3%,·,·,·,·,5.0%
Cn1cc(-c2nc3cnc(N4CCNCC4)nc3n(C3CC3)c2=O)c2ccccc21,5.8µM*,·,·,·,·,13µM*
COc1cccc(-c2cnc3c(NC(C)=O)cc(-c4cccc(C(=O)NCCN(C)C)c4)cn23)c1,18.4µM*,·,?,-26.7,16.4µM*,?
O=C(Nc1ccccc1)O[C@@H]1C[C@H]2CCCC(=O)N3CC[C@@H](C1)[C@@H]23,-11.5%,·,4.9%,-13.2,0.3%,?
Cc1ccc(C(=O)c2c(NC(=O)c3cccnc3)sc3c2CCCC3)cc1,-23.4%,6.8%,-0.6%,-1.1,2.0%,-27.0%
NC(c1ccccc1)c1csc(NC(=O)Nc2ccccc2Oc2ccccc2)n1 (centres undefined),14.6µM*,·,?,-11.3,?,?
CCCNC(=O)c1oc2ccc3c(c2c1C)C(O)CC(C)(C)O3 (centres undefined),6.0%,?,6.9%,-10.6,6.8%,-17.1%
C=CC(=O)Nc1cccc(N(C)c2ccnc(Nc3ccc(N4CCN(C)CC4)cc3)n2)c1,5.17µM*,·,?,-99.8*,-18.7%,?
COc1ccccc1N1CCN(S(=O)(=O)c2ccc3nc(-c4ccccc4)[nH]c3c2)CC1,20.6µM*,?,-5.9%,?,-5.8%,?
O=C(CCC1CCCN(Cc2cccc(Cl)c2)C1)NCc1ccccc1F (centres undefined),?,-10.5%,1.6%,0.0,28.2%,20.6µM*
SMILES,DT40 TDP1 no CPT,ELG1 DNA repair,HT1080 IDH1KD tx,IL-1B inflam inh,HT1080-NT tox,DT40 TDP1 CPT
CN(Cc1ccco1)c1nc(-c2ccccc2Cl)nc2ccccc12,-16.5%,·,·,·,·,-14.3%
CNc1ncncc1-c1ccccc1C(F)(F)F,-16.5%,·,·,·,·,1.0%
Cc1cccc(N2C(=O)C3C4C=CC(C5CC45)C3C2=O)n1 (centres undefined),-1.3%,-2.4%,13.3%,-2.5,17.9%,7.8%
CC(C)(C)S(=O)N1Cc2cc(CO)cc(CCO)c2[C@H]1CCO (some centres undefined),6.5%,·,10.5%,51.8,11.6%,1.1%
NC(CS)C(=O)O (centres undefined),-4.9%,·,·,·,·,6.3%
CC(=O)Nc1ccc(S(=O)(=O)N(C)CC(=O)OCCOc2cccc(C)c2)cc1,-16.0%,3.6%,-7.8%,-27.2,-2.0%,-1.6%
COc1ccc(-c2cnc3c(NC(C)=O)cc(-c4cccc(C(=O)NCCN(C)C)c4)cn23)cc1OC,11.6µM*,·,32.6µM*,?,?,?
COc1ccc(Cl)cc1N1C(=O)CN(Cc2cc(OC)c(OC)c(OC)c2)C1=S,8.2µM*,?,6.6%,-1.5,-1.9%,14.6µM*
CC(C)CNC1=CC(=O)CC(c2ccco2)C1 (centres undefined),-5.0%,-1.4%,-5.2%,0.0,-0.1%,-25.7%
O=C(CN(Cc1ccccc1)C(=O)CCC(=O)Nc1nccs1)NCc1ccccc1,-0.2%,-2.6%,9.9%,13.8,2.8%,3.5%
Cc1cccc(-c2nc(Cn3c(=O)cc(-c4ccccc4)c4c(C)nn(C)c43)c(C)o2)c1,-10.7%,·,·,·,·,-7.9%
CCCCCCCN=CC1=C(O)CC(c2ccccc2)CC1=O (centres undefined),-21.8%,-11.5%,10.3%,20.7,9.6%,-8.3%

# Bioassay records: PubChem BioAssay, National Center for Advancing Translational Sciences (NCATS)
